Screen size: about 69,000 compounds; about 8,600 (12%) showed an effect of 50% or more. This is one part of a sample in which strong results are shown more often than they occur.
Tested on: Plasmodium berghei
Assay: Screen against P. berghei liver stage (PbLuc), transformed with Luciferase, at 10uM
Assay type: functional, HepG2
Conditions: tested at 10 uM

| SMILES | INHIBITION [%] |
| --- | --- |
| Cc1ccc(C(=O)N2CCC(Oc3ccc(C)c(C)c3)CC2)c(=O)[nH]1 | 69.65 |
| CC(C)CCCNC(=O)Nc1ccc(C(N)=O)c(Cl)c1 | -49.5 |
| CN(C)CC1CN(CCOc2cccc(C#N)c2)CCO1 (stereo not given) | 41.4 |
| CCn1cc(CN2CCCN(C(=O)C3(C)CCOCC3)CC2)cn1 | 55.4 |
| CC1(C)[C@H](Cc2cc(CO)on2)C[C@@H]1NCc1ccc(CO)o1 | 58.5 |
| CCNc1ncc(C(=O)N2CCOC(CCCc3ccccc3)C2)cn1 (stereo not given) | 42.1 |
| c1cnc(N2CCC3(CCN(CC4CCCC4)CC3)C2)nc1 | 28.4 |
| O=C1CC(c2ccccc2)c2snc(C(=O)O)c2N1 (stereo not given) | 12.6 |
| COCc1nnc(NC(=O)c2cn(C(C)C)c3ccc(OC)cc23)s1 | -42.5 |
| CCc1c(C(=O)N2C[C@@H]3CC[C@H]2CN(c2cnccn2)C3)csc1C | -59.5 |
| Cc1ccc(CN2CCC(O)(Cn3nc(-c4cccs4)oc3=O)CC2)o1 | 14.6 |
| CCc1[nH]nc(NC(=O)c2ccc(Cl)cn2)c1C | -61.3 |
| CCCS(=O)(=O)N1CCN(c2ccnc(N3CCCC3)n2)CC1 | 30.1 |
| c1ccc(CCNc2ncnc3c2CCN(Cc2c[nH]cn2)CC3)cc1 | 37.3 |
| CCn1c(Cn2cncn2)nnc1C1CCN(Cc2ccccn2)CC1 | 3.88 |
| CO[C@H]1CO[C@@]2(CCCN(C(=O)N(C)C)C2)C1 | 35.8 |
| Cc1ccc(C(=O)N2CCC3(CC2)CCN(CCN(C)C)C3=O)cn1 | 28.2 |
| CN(C)C(=O)c1ccc(-c2cccc3c2CCNC3)cc1 | 33.9 |
| c1cc(CN2C[C@@H]3OCCN(CC4CCCO4)[C@@H]3C2)ccn1 (stereo not given in full) | -1.55 |
| CC(C)N1CCC(CC(=O)NC[C@H]2CCc3ccccc3O2)CC1 | 7.4 |
| COCCN1CCC(CN(C)c2nc3c(s2)c(C)nn3C)C1 (stereo not given) | 48.5 |
| Cc1nc(N2CCCC2)nc2c1CCN(C(=O)c1ccoc1C)CC2 | 3.17 |
| CS(=O)(=O)CCN1C[C@H](NC(=O)c2cnc(O)cn2)[C@@H](C2CC2)C1 | -3.43 |
| Cc1nc(C(=O)N2CCC(c3nnc(Cn4ccnc4)n3C)CC2)cs1 | -19.5 |
| CS(=O)(=O)c1ccc(CNC(=O)Nc2cn[nH]c2)cc1 | -21.7 |
| COc1cc(OC)cc(C(=O)NCCCNc2ncccn2)c1 | -14.1 |
| CC(C)(C)CN1CCCC12CCN(S(=O)(=O)c1ccccc1)C2 (stereo not given) | 78.8 |

| SMILES | INHIBITION [%] |
| --- | --- |
| COc1ncc(-c2nccn2CCN(C)C)cn1 | -13.2 |
| CC(C)(C)OC(=O)N1CCCN1C(=O)c1cccc2cc[nH]c12 | 56.5 |
| O=C(CN1CCCCCC1)N1CCc2nnc(C3CCCNC3)n2CC1 (stereo not given) | 30.4 |
| CCN(CCC1CCN(C(=O)NCc2nncn2CC)CC1)CC1CC1 | -38.2 |
| Cc1nnc(SCC(=O)NCc2ccc3c(c2)CCC(=O)N3)s1 | 72.3 |
| Cc1ccccc1C1(C(=O)NCCN2CCCC2)CCOCC1 | 44.8 |
| Cn1cc(CN2CCC(c3[nH]ncc3S(C)(=O)=O)C2)cn1 (stereo not given) | 8.53 |
| CCC(c1ccccc1)N1CCN(CCO)CC1 (stereo not given) | 52.1 |
| Cc1cc(N2CCC(N(C)C(=O)c3ccccc3)CC2)nc(C)n1 | 2.3 |
| COc1ccccc1N1CCN(C(=O)CCn2nnnc2C)CC1(C)C | 51.8 |
| COc1ccc2ncn(Cc3ncc[nH]3)c(=O)c2c1 | -64.3 |
| O=c1c2c[nH]c(N3CCCC3)nc-2cn1CCc1ccc(Cl)cc1 | 15.1 |
| Cc1nn(CC(=O)O)c(C)c1NS(=O)(=O)c1cccc2ccccc12 | 2.97 |
| CC(C)c1ncncc1C(=O)NCCN1CCCC1 | 29 |
| CCN(C)S(=O)(=O)N1CCC(C(O)c2ccc(F)cc2)CC1 (stereo not given) | 51.1 |
| CN(C)c1ccc(NC(=O)NCc2ccccn2)cn1 | 13.9 |
| CN(CCc1ccccc1)Cc1c(C2CCOCC2)[nH]c2ncccc12 | 17.125 |
| COc1cc(N2CC[C@@H](OC)[C@@H]2Cc2cnn(C)c2)ncn1 | 23.5 |
| CN(C)c1cc(CNC(=O)Nc2nccs2)ccn1 | -0.219 |
| CCOc1cc(NC(=O)N(C)Cc2ncnn2C)ccc1C | 50.1 |
| Cn1cc(CCC(=O)N2CCCC(n3cncn3)C2)cn1 (stereo not given) | 19.4 |
| O=C(NCc1nncn1C1CCCCC1)C1COc2ccccc2C1 (stereo not given) | 32.4 |
| Cc1ccc(S(=O)(=O)c2ncccc2CN2CCN(C)CC2)cc1 | 68.4 |
| COc1cc(-c2cnnc(NCCCOC(C)C)n2)cc(OC)c1OC | 57.9 |
| O=S(=O)(NCCCn1cncn1)c1ccc2c(c1)CCCC2 | 50.4 |
| Cc1cccc(Oc2ccccc2CNC(=O)C2CCC(=O)NC2)c1 (stereo not given) | 37.9 |
| CN(C)C(=O)CO[C@H]1CN(Cc2ccccc2)[C@@H]2CCCO[C@H]12 | 3.3 |

| SMILES | INHIBITION [%] |
| --- | --- |
| CCn1nc(C)c2nc(C(C)C)nc(N(C)Cc3ccco3)c21 | 11.8 |
| CC(C)c1nccn1C(C)C(=O)N1CCN(c2cnccn2)CC1 (stereo not given) | -6.28 |
| Cc1ncsc1CCN(C)C(=O)c1c(O)cccc1O | 25.1 |
| COc1ccc2nc(C3CC3)cc(C(=O)NCC(=O)N(C)C)c2c1 | 13.9 |
| Cc1nc(N2CCC(C)CC2)ncc1-c1cc(O)nc(N2CCCC2)n1 | 53.2 |
| CCn1cc(CN2C[C@@H]3CCCN3C[C@@H]2CCSC)c(C)n1 | 46.1 |
| Cc1cc(C)n(CC2CCCN2C(=O)c2ccc3c(c2)OCO3)n1 (stereo not given) | 52.1 |
| Cc1nc(C2CCCN(C(=O)CCn3ccccc3=O)C2)no1 (stereo not given) | 29.7 |
| Cc1nc(C(C)NC(=O)c2cn(Cc3ccc(Cl)cc3)nn2)n[nH]1 (stereo not given) | 39.9 |
| NC(=O)C1CCN(C(=O)NCCNc2ccccn2)CC1 | 21.9 |
| CNCC(=O)N1CCC(c2cccc(Oc3ccccc3)n2)CC1 | 29.5 |
| Cc1noc(C)c1CN(C)CC(=O)Nc1ccnn1C(C)C1CC1 (stereo not given) | -72.5 |
| Cn1ccc(C(=O)NCCOc2ccc3c(c2)OCO3)cc1=O | -3.54 |
| COCCC(=O)NCc1cccnc1-n1cnc2ccccc21 | 33.9 |
| CCCN1CCN(C(=O)c2cnccc2C)[C@H]2CS(=O)(=O)C[C@H]21 | 19.4 |
| O=C(CCCn1cnnn1)N1CCC(c2ccncc2)CC1 | 31.4 |
| O=C(NCCN1CCOCC1)NCc1ncc(-c2ccccc2)o1 | 2.37 |
| Cn1cc(CN2C[C@@H]3COC[C@]3(CNC(=O)c3ccsc3)C2)cn1 | 34.7 |
| COCC(O)CN1CC(C)(C)CN(C(=O)CCc2ccccc2)CC1=O (stereo not given) | -39.8 |
| Cc1noc(-c2ccnc(N3CCC(N4CCCC4)CC3)c2)n1 | 48.5 |
| COCC1CC2(CCN(CC3CC3)CC2)CN1Cc1csc(C)n1 (stereo not given) | 37.8 |
| CC(NCc1cnc(C2CCC2)s1)c1ccc(-n2cncn2)cc1 (stereo not given) | 61.4 |
| CN1CC[C@]2(CN(Cc3cccs3)C[C@H]2c2ccccc2)C1=O | 24.9 |
| Cc1nn(-c2ccccc2)cc1C(=O)N1CCCC(n2ccnc2)C1 (stereo not given) | -3.2 |
| Cc1cc(C(=O)CN2C(=O)c3ccccc3CS2(=O)=O)c(C)[nH]1 | 56.4 |
| Cc1cc(C(=O)N(C)C(C)CC(C)C)on1 (stereo not given) | 20.9 |
| CN(C)CC(=O)N1CCc2sc(C(=O)N3CCOCC3)cc21 | 43 |

| SMILES | INHIBITION [%] |
| --- | --- |
| C[C@@H]1CN(C(=O)Cc2ccsc2)C[C@]12CCN(CCN(C)C)C2=O | 26 |
| N#CC1(NC(=O)c2cc(Cl)ccc2OC(F)F)CCOCC1 | 45.4 |
| Cc1nnc2n1CCN(Cc1nc(-c3ccoc3)no1)C2 | -16.75 |
| CCc1ncnc2c1CCN(Cc1ccccn1)CC2 | -9.48 |
| Cc1nc(N2CCC3(CCCN(CCO)C3=O)C2)c2sccc2n1 (stereo not given) | 40.5 |
| Clc1ccccc1C1(c2ccnc(-c3ccncc3)n2)CCNCC1 | 55.1 |
| CC(C)Oc1ncc(C(=O)N2CCC(NC(=O)C3CC3)CC2)cc1Cl | -13.2 |
| O=C(NCc1ccco1)[C@@H]1CCO[C@@H]2CCN(c3ccncn3)C[C@H]21 | 10 |
| CC(C)N1CCOCC2(CCCN(C(=O)c3cn(C)cn3)C2)C1 (stereo not given) | -27.9 |
| COC[C@@H]1CCC[C@]12CN(Cc1cccc(C)n1)CCO2 | -11.8 |
| CC1CCN(C(=O)C2CCCN(C(=O)Nc3ccccn3)C2)CC1 (stereo not given) | 89.6 |
| CC(C)C(NC(=O)c1ccc(=O)[nH]c1)c1nnc2n1CCNCC2 (stereo not given) | 12.6 |
| O=C(NC1CC1)[C@H]1CC[C@@H]2[C@@H](CCN2Cc2ccsc2)O1 | 20.9 |
| CNc1snc(C)c1C(=O)N1CCC(Nc2ccc(C)nn2)CC1 | 1.15 |
| CN1CCN(C)C(CNc2c(C#N)cnc3ccc(Cl)cc23)C1 (stereo not given) | 7.18 |
| Cc1cncc(C(=O)N2CC[C@@]3(C[C@H](NS(C)(=O)=O)CCO3)C2)c1 | 54.4 |
| Cc1ccc(CNC(c2ccc(F)cc2)c2nccn2C)o1 (stereo not given) | 52.6 |
| CCN(C)S(=O)(=O)N1CCCC(CO)(CC=C(C)C)C1 (stereo not given) | -3.96 |
| CSc1nccc(N2CCN(C)C3(CCNC(=O)CC3)C2)n1 (stereo not given) | -17.7 |
| Cc1oc(-c2cc(F)cc(F)c2)nc1CN1C[C@@H](C)NC[C@@H]1C | -6.61 |
| CCn1c(=O)c2sccc2n(CC(=O)Nc2cccc(Cl)c2)c1=O | 33.3 |
| Cc1noc([C@H]2C[C@@H]3CCN(C(=O)c4cccn4C)C[C@H]3O2)n1 | 25.8 |
| COc1ccc([C@@H](C)n2ccnc2-c2cc3n(n2)CCCNC3)cc1 | 15 |
| COc1cc(-c2cnnc(NCC3CC3)n2)cc(OC)c1OC | 31.7 |
